# Experimental data reported in the supplement of paper PMC6555819.
# Experiments:
# Assay in all cases: PBM binding z-score (relative to random genomic background probes); higher = stronger binding; sequences stand for … in GC…GCGATTGACAGCGTAGAATGAAGG
# [1] = tested on: RARb homodimer (NR concentration 270 nM)
# Method in brief: (§1)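 Ligand-free nuclear receptor dimers were bound for 1 h to custom Agilent 4×180K protein-binding microarrays. Detection used antibodies against each partner (one per run). Binding z-scores rest on regression-normalized fluorescence, with random background probes as the reference.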
# [2] = tested on: RARg:RXRa (NR concentration 270 nM, RXRa partner concentration 90 nM)
# Method in brief: as §1
# [3] = tested on: RARg homodimer (NR concentration 270 nM)
# Method in brief: as §1
# [4] = tested on: RXRa DBDmut IVT, anti-RXR (DBD mutation: RXRa K156A/R161A, NR concentration 90 nM)
# Method in brief: as §1
# [5] = tested on: RXRa homodimer (NR concentration 180 nM)
# Method in brief: as §1
# [6] = tested on: THRa:RXRa (NR concentration 90 nM, RXRa partner concentration 90 nM)
# Method in brief: as §1
# [7] = tested on: THRa homodimer (NR concentration 90 nM)
# Method in brief: as §1
# [8] = tested on: VDR homodimer (NR concentration 270 nM)
# Method in brief: as §1
Sequence,PBM binding z-score [1],PBM binding z-score [2],PBM binding z-score [3],PBM binding z-score [4],PBM binding z-score [5],PBM binding z-score [6],PBM binding z-score [7],PBM binding z-score [8]
CCTACTGGGCGAAAGGTCATTGATTCCAATGCTC,4.3,5.19,4.82,1.01,5.76,2.95,0.374,2
CCTGGTAGGTCAATGGTCAGCTAAAGCAGCTCGC,2.92,3.75,4.04,0.676,2.66,1.56,0.243,0.307
CCGTACGGGTCACTGACAGGTTATAGCATTTGGA,3.2,6.14,4.89,1.07,5.53,2.97,-0.108,0.766
ATCTCTAGGTAAGACTCAGATCAGTGAAGAACGC,-0.0502,0.253,0.295,0.0225,0.0293,0.242,0.333,0.414
CATACAGGGTCAGCTAGGCCAGTGTAGGGACGGC,3.34,4.2,4.67,1.57,3.89,3.07,0.856,1.07
ATCTCTAGGTAATAGTTCAGTGAATCCCGAGGAT,1.24,0.897,1.33,0.172,0.482,0.745,0.701,0.41
TCAGACAGGTGAAGGTAACTCCGGTACGCAGTCG,0.814,0.458,0.575,1.28,1.11,1.28,0.325,-0.191
TCTAGCAGGGCAGAGGGTCACTCAAGAGGTACGG,2.89,3.12,2.36,-0.00739,2.68,1.6,-0.329,0.66
ATACCAAGGTGATCGTGTGGTCGTTGATACTAAC,0.584,0.298,0.273,0.0966,0.296,0.959,0.536,0.0513
CCTATTAGTTGACCCTAAGGGCAACCGAAGCTCG,3.48,4.12,2.5,0.762,5.73,4.02,3.25,1.72
CAAACTAGGTCACCGCAAGGTCAAAGTCCGCATG,5.35,8.07,7.32,2.61,6.15,4.68,4.38,4.3
AGAACGAGGGCACTCTGAGTTGATAGCAGAGTAG,0.374,1.4,1.55,2.21,0.823,1.29,-0.153,1.73
AGTCTAAGTTCACTAGGTAACGTAAGATTCAGCT,2.21,3.35,3.69,4.47,2.31,2.27,0.878,4.71
CGAACTAGGTCATCCAGGACAGTGAATACATTGA,3.06,4.04,4.85,2.52,2.79,3.59,1.84,1.96
CGTCCAAGGTCAAAGTCAGTGAAAGAGACTCGAA,3.32,5.86,6.34,3.91,5.95,3.5,1.72,2.46
TCATATAGGTAAAGGTGAAACTCGAACGATATGA,1.6,1.84,1.54,0.648,2.47,1.57,-0.601,-0.375
ATCGAAAGGTCGAAGGTGAGTTTACCCACCCGAA,2.62,4.3,3.49,1.41,5.2,2.45,0.143,3.11
AGTCAAAGTTCATCCAGGTAACGTAAGATATGCT,3.81,5.56,5.81,4.61,4.49,3.57,0.915,5.17
GGAACGAGGGCACAGTTGATAGCATCTGTCGACG,0.918,1.28,1.61,1.69,0.922,1.08,-0.317,0.774

Sequence,PBM binding z-score [1],PBM binding z-score [2],PBM binding z-score [3],PBM binding z-score [4],PBM binding z-score [5],PBM binding z-score [6],PBM binding z-score [7],PBM binding z-score [8]
GCTCGGAGGACAATGTCAGAGCTTTGTCCGTAGA,0.0448,-0.133,0.0822,0.18,-0.593,0.348,-0.612,-0.447
ACTATTAGTTGATACGAGGGCAACCGATAGGTTG,1.59,1.03,0.921,1.04,0.536,2.55,0.673,0.979
TCTCCGAGGACACGAAGGTCAGAGCTTTCCAGAG,3.51,3.46,4.49,0.665,2.02,3.74,2.44,1.76
CGTCCAACGTCATAGGAGGTCAGTGAAGACAGAT,2.87,1.79,2.24,0.609,1.59,3.15,0.654,1.02
CATACAGGGTCAGCGAGGCCAGAGTAGGGACGGC,3.42,4.59,4.23,1.89,4.45,3.58,1.01,2.49
GCAGACAGGTGAAACGCACGTAACTCAGGGTGGC,-0.115,0.327,0.0511,-0.335,0.528,-0.124,-0.367,-0.768
ACATGTAGGTTAGCTGGGGTCATTCAGACTAGGC,3.72,4.24,2.97,2.34,5.59,5.12,3.49,5.66
ATCGAAAGGTCGAAGGTGAGTATGCCCACCCGAA,2.54,4.34,3.76,1.32,5.13,2.04,-0.289,0.413
ACAGACAGATGATGAAGGTAACTCAGGCTATCAT,0.176,0.199,0.513,-0.152,0.225,0.742,0.192,0.335
CGTCCAAGGTCAATGTCAGTGAAAGAGACTCGAA,3.64,5.4,5.96,3.62,4.79,3.57,1.84,2.02
TCTGCTAGGTTAACGATGGTCAGCTAATCTGCTA,0.605,0.561,0.688,0.00765,0.42,1,-1.07,-0.957
ATCTCTAGGTAACAAGTTCAGTGCAAGAGAGGAC,1.96,1.28,1.46,0.886,0.703,2.19,1.03,3.19
GCGACCGGGGCAAAGCAGGTTACCATAAGGTTGG,1.47,1.97,1.54,-0.485,0.949,3.71,-0.0146,-0.132
ATCTCAAGGTAAGACTCAGTTCAGTGAAGAACGC,0.641,0.668,0.469,0.363,0.542,1.36,0.884,1.5
GCTTACGGGTCATAGGTTATAGCATGAATAGAAT,2.49,4.99,3.83,2.34,6.22,2.9,0.18,0.952
CCTACCGGGCCAAGGTCATTGATCAGTCAAAGCA,3.48,3.89,3.32,0.804,3.5,3.58,2.77,3.08
GCTAGTTGGTCAGTAAAAGGTCACGCACCGGTCG,5.17,6.19,5.77,0.692,6.35,3.75,2.43,2.07
CCAACTAGGTCAAGGACAGTGAATCTCCGCACGC,3.18,3.66,4.42,1.8,2.41,3.16,2.22,0.694
TCTCGGAGGACACGAAGGTAAGAGCTTTCCAGAG,0.164,0.396,1.27,0.371,-0.0884,1.18,0.0809,-0.641

Sequence,PBM binding z-score [1],PBM binding z-score [2],PBM binding z-score [3],PBM binding z-score [4],PBM binding z-score [5],PBM binding z-score [6],PBM binding z-score [7],PBM binding z-score [8]
CGTTCAAGGTCAAGGTCAGTGAAAGAGACTCGAA,5.27,6.92,7.85,3.86,6.6,4.48,4.1,3.59
GATAAAGGGTCAAGGCCAGAGTACGCGTATTGAT,4.87,6.46,6.91,2.52,6.59,3.38,0.263,2.36
CTTACTGGGCCATTCAGAGGTCATTGATCATATG,4.12,4.5,3.62,1.88,4.04,3.24,1.61,3.73
CCTATTAGTTGACCATTAGGGCAACCGAAGCTCG,1.68,0.667,0.891,0.456,0.374,0.945,0.78,0.844
TCATATAGGTCAATGCTAGGTGAAAGTCCGATCT,3.86,5.46,5.11,2.09,4.2,3.7,0.903,0.879
AGTCAAAGTTCATCTACGTAACGTAAGATATGCT,3.64,5.4,6,4.59,4.55,1.88,-0.445,4.34
TCTATTAGTTGATTAGCGCAACCGAAACAGCGGA,-0.343,0.177,-0.0626,1.29,0.499,0.0464,0.16,0.523
AGAATGAGGTTATGCGTAGATCAGGGAAGAAAGT,0.687,1.51,1.09,1.23,1.99,2.24,0.599,0.644
CCGACTGGGGCAACGTTACCATAACGCACAGCCA,-0.0419,0.137,0.521,-0.207,-0.126,-0.262,-0.261,-0.403
TCATATAGGTAAAAAGGTGAAAGTCCGTAAGTTA,2.04,2.48,1.06,1.71,2.42,1.55,0.644,0.718
ATCTCTAGGTAAAAAGTTCAGTGAAAGAGAGGAC,2.67,2.69,2.46,0.695,1.04,1.22,0.595,1.56
CCTAGCAGGCCTATCTGGGTCACTCAAGGCTTGA,1.68,0.716,0.616,-0.488,0.644,2.3,0.219,-0.239
ATATGTAGGTTGGCTGGGGTCATTCAGACTAGGC,3.37,3.5,2.19,1.81,5.15,4.72,3.62,5.57
CAAACTAGGTCACGAAACGTCAAAGTCGAATGAC,3.21,4.59,5.27,1.07,3.8,3.28,1.52,0.534
GGTTACGGGTCAAAGGTTATAGCATGAATAGAAT,3.44,6.91,4.71,1.89,9.23,4.06,0.33,1.64
ACTAGTTGGTCAGCCGAGGTCACACACAATTCGG,4.36,4.25,4.08,0.998,4.34,5,4.33,4.04
AGAATGAGGTAAAGATCAGGGAAACAGAATACAT,0.102,0.258,0.491,-0.375,0.406,1.79,0.604,-0.343
CGTCAAATTTCAAGGTAACGTAACAGAAAGCAGC,-0.107,0.0405,0.398,-0.0368,0.32,2.11,1.27,-0.239
CGTCAAAGTTCAGCTAAGGTAACGTAAAGCACGC,3.8,4.28,5.29,3.46,3.15,5.46,2.11,1.84
